# Columns and labels:
# Test in all cases: DAPPL (digital affinity profiling via proximity ligation, sequencing); 10 mM Tris-HCl pH 7.5, 50 mM NaCl, 1 mM DTT, 4% glycerol, room temperature, 30 min; GST-TFs on glutathione beads, 16-mer random dsDNA library, 0.1% formaldehyde crosslink after washing; high values mean tight binding
# FLI1 = molecular target: T1, FLI1 (Homo sapiens, UniProt Q01543 1-452); conditions: protein: recombinant; tags: N-terminal GST; dsDNA, one strand shown
# T1 sequence: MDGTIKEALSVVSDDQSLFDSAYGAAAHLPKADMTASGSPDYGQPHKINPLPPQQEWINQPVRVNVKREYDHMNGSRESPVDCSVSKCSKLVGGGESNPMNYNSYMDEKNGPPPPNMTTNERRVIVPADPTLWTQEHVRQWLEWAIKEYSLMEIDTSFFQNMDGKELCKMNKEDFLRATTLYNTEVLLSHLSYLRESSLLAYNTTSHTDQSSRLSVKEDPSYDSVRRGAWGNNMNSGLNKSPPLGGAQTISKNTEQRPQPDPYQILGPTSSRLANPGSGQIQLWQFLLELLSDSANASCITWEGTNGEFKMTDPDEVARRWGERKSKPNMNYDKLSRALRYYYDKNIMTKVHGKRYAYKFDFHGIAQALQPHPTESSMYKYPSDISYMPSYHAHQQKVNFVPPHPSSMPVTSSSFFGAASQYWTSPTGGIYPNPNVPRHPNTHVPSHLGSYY
# Procedure, shortened: (§1)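 Human transcription factors were made in yeast as GST fusions, captured on glutathione beads and barcoded with DNA. With a tag-only sample included, the pool was incubated with 200 nmole of a random double-stranded 16-mer DNA library in Tris/NaCl/DTT/glycerol buffer at room temperature for 30 min, then crosslinked with 0.1% formaldehyde after washing, ligated by proximity, amplified and sequenced. For binding signal, each hexamer's read frequency for a factor is divided by its frequency for the tag-only sample.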
# ELK1 = molecular target: T2, ELK1 (Homo sapiens, UniProt P19419 1-428); conditions: protein: recombinant; tags: N-terminal GST; dsDNA, one strand shown
# T2 sequence: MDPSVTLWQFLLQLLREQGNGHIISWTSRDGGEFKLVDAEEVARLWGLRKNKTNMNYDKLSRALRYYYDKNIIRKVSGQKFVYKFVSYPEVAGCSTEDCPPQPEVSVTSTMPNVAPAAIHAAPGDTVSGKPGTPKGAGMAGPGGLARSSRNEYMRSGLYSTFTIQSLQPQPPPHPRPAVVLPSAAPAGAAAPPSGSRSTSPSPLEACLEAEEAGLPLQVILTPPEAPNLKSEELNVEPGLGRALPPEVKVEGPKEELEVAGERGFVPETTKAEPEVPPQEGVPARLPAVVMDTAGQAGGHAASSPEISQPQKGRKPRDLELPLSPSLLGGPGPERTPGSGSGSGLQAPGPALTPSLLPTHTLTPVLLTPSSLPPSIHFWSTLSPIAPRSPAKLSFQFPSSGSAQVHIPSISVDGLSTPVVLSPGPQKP
# Procedure, shortened: as §1
# GABPA = molecular target: T3, GABPA (Homo sapiens, UniProt Q06546 1-454); conditions: protein: recombinant; tags: N-terminal GST; dsDNA, one strand shown
# T3 sequence: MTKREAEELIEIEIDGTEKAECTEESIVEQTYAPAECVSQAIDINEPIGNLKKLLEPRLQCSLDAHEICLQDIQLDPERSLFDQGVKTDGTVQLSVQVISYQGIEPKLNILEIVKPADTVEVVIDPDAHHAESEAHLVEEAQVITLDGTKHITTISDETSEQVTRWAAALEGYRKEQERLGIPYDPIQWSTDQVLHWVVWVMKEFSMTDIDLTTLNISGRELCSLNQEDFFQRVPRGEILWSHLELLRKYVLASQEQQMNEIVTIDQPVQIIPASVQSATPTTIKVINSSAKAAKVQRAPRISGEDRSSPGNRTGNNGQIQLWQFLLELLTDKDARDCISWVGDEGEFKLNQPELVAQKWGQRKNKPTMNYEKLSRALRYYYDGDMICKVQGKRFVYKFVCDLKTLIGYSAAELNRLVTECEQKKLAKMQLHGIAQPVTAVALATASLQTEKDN
# Procedure, shortened: as §1
# ELF1 = ELF1 (Homo sapiens, UniProt P32519 1-619); conditions: protein: recombinant; tags: N-terminal GST; dsDNA, one strand shown
# Sequence of ELF1 (P32519 whole entry): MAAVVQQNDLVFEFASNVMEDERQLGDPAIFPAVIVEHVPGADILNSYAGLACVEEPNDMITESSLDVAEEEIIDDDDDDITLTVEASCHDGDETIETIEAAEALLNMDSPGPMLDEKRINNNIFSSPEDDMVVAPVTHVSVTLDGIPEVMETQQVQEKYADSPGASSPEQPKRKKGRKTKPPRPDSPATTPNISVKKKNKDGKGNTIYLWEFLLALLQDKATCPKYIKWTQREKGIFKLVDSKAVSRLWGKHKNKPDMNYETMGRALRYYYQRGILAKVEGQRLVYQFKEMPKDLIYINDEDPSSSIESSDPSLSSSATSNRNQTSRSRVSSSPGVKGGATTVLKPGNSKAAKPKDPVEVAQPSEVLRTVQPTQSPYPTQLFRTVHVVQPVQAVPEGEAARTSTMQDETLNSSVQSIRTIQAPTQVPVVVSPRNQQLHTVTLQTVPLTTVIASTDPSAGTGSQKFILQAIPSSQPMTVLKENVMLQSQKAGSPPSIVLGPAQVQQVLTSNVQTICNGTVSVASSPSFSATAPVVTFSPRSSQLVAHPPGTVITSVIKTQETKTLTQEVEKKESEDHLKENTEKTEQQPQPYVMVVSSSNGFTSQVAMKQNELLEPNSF
# Procedure, shortened: as §1
# EHF = molecular target: T4, EHF (Homo sapiens, UniProt Q9NZC4 1-300); conditions: protein: recombinant; tags: N-terminal GST; dsDNA, one strand shown
# T4 sequence: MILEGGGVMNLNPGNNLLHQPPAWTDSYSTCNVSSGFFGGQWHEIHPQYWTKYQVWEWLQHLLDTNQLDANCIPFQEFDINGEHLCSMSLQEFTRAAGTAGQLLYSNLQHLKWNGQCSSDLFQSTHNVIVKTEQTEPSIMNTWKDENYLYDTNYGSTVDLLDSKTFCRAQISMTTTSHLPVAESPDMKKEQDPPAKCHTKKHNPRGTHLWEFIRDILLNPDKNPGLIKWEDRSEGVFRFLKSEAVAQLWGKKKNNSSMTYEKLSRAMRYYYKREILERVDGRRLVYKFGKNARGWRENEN
# Procedure, shortened: as §1
# ELK3 = molecular target: T5, ELK3 (Homo sapiens, UniProt P41970 1-407); conditions: protein: recombinant; tags: N-terminal GST; dsDNA, one strand shown
# T5 sequence: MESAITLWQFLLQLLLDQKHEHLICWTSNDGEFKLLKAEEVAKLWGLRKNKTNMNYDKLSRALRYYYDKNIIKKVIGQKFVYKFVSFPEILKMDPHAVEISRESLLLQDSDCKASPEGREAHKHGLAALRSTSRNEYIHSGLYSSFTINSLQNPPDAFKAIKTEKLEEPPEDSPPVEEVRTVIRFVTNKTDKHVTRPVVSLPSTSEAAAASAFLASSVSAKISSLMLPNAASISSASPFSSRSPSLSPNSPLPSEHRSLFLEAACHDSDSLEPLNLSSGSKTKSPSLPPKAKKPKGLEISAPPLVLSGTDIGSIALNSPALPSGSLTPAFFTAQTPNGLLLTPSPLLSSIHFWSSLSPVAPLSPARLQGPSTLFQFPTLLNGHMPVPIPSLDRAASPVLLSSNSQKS
# Procedure, shortened: as §1
# ETV5 = ETV5 (Homo sapiens, UniProt P41161 1-510); conditions: protein: recombinant; tags: N-terminal GST; dsDNA, one strand shown
# Sequence of ETV5 (P41161 whole entry): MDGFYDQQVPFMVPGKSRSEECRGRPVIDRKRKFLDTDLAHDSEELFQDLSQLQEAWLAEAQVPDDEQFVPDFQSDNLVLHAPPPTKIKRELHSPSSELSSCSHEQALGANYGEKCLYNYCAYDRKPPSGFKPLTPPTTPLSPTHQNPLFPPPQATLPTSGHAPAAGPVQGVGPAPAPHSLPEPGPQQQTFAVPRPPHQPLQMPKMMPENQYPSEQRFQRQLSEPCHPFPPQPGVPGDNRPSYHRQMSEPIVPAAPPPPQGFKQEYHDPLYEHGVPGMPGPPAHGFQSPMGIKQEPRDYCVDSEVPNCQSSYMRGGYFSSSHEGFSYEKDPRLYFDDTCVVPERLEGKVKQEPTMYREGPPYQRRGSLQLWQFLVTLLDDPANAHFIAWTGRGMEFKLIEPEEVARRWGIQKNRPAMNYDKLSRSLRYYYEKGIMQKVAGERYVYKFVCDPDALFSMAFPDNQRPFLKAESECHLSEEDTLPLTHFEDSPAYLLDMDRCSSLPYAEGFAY
# Procedure, shortened: as §1
# HSF1 = HSF1 (Homo sapiens, UniProt Q00613 1-529); conditions: protein: recombinant; tags: N-terminal GST; chain copies: 3; dsDNA, one strand shown
# Sequence of HSF1 (Q00613 whole entry): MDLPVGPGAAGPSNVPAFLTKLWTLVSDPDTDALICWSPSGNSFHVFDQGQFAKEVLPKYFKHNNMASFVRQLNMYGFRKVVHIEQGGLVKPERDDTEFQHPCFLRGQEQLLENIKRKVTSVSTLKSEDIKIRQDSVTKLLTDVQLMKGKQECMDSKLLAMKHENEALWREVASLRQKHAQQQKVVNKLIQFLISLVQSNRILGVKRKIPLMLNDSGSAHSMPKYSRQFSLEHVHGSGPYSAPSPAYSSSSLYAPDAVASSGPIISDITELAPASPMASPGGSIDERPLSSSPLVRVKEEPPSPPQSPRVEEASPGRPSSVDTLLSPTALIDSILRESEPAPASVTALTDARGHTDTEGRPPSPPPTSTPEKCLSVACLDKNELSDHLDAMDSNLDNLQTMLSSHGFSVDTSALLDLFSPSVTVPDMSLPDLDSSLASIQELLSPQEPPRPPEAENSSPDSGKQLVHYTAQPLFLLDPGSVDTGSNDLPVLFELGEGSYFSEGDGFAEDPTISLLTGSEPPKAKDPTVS
# Procedure, shortened: as §1
# SPIC = molecular target: T6, SPIC (Homo sapiens, UniProt Q8N5J4 1-248); conditions: protein: recombinant; tags: N-terminal GST; dsDNA, one strand shown
# T6 sequence: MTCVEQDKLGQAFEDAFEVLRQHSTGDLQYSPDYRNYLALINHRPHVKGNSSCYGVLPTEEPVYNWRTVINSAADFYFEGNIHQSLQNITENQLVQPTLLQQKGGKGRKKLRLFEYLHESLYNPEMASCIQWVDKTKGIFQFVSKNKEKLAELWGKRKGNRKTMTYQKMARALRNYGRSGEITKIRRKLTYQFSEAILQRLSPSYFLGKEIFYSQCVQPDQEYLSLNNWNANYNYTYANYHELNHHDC
# Procedure, shortened: as §1
# ELF4 = ELF4 (Homo sapiens, UniProt Q99607 1-663); conditions: protein: recombinant; tags: N-terminal GST; dsDNA, one strand shown
# Sequence of ELF4 (Q99607 whole entry): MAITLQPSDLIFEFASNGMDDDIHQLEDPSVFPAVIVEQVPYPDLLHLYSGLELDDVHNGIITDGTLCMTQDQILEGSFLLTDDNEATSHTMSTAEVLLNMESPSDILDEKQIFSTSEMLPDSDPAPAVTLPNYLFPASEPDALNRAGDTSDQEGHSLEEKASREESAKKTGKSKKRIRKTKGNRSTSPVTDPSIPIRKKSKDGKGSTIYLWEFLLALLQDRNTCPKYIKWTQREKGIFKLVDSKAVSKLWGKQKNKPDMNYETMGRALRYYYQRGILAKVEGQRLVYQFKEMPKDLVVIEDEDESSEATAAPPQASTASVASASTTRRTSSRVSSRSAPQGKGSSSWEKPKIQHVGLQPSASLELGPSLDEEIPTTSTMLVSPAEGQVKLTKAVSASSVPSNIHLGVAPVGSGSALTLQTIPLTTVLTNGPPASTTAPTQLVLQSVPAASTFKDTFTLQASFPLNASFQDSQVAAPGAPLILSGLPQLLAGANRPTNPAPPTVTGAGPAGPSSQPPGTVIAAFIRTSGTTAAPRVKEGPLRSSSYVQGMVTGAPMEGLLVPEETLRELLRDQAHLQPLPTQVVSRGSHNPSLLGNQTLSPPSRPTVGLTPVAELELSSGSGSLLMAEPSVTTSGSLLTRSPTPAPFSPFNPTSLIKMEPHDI
# Procedure, shortened: as §1
# ELK4 = molecular target: T7, ELK4 (Homo sapiens, UniProt P28324-2 1-405); conditions: protein: recombinant; tags: N-terminal GST; dsDNA, one strand shown
# T7 sequence: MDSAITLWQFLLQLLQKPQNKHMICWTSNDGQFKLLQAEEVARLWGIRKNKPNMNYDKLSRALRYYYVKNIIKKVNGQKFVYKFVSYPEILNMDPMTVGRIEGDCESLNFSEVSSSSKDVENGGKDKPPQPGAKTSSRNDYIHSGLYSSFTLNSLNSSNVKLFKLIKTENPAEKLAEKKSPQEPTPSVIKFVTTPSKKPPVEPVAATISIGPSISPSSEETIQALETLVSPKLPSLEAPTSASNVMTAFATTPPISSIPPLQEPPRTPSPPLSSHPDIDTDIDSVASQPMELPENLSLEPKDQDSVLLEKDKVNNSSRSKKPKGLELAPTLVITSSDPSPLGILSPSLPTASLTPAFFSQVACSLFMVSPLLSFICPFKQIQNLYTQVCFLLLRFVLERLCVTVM
# Procedure, shortened: as §1
# ELF3 = molecular target: T8, ELF3 (Homo sapiens, UniProt P78545 1-371); conditions: protein: recombinant; tags: N-terminal GST; dsDNA, one strand shown
# T8 sequence: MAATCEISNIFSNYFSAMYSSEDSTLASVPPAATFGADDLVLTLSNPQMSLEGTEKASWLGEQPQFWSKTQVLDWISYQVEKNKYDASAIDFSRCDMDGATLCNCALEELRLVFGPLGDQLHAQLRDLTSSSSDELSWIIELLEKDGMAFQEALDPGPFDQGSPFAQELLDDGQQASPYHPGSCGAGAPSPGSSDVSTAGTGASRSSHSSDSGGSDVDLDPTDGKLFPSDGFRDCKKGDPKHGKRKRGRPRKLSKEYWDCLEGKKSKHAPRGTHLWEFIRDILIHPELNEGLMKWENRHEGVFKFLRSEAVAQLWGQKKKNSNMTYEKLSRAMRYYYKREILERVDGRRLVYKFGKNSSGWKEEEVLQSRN
# Procedure, shortened: as §1
# CRX = CRX (Homo sapiens, UniProt O43186 1-299); conditions: protein: recombinant; tags: N-terminal GST; dsDNA, one strand shown
# Sequence of CRX (O43186 whole entry): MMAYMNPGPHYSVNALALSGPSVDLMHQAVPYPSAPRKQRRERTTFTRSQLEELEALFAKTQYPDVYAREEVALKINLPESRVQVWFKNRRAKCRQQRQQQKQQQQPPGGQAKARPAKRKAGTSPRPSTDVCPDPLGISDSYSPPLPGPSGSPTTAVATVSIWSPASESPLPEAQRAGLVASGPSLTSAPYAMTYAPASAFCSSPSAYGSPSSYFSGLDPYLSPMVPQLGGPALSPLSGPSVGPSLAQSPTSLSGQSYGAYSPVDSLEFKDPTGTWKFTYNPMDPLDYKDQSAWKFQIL
# Procedure, shortened: as §1
# ETV1 = ETV1 (Homo sapiens, UniProt P50549 1-477); conditions: protein: recombinant; tags: N-terminal GST; dsDNA, one strand shown
# Sequence of ETV1 (P50549 whole entry): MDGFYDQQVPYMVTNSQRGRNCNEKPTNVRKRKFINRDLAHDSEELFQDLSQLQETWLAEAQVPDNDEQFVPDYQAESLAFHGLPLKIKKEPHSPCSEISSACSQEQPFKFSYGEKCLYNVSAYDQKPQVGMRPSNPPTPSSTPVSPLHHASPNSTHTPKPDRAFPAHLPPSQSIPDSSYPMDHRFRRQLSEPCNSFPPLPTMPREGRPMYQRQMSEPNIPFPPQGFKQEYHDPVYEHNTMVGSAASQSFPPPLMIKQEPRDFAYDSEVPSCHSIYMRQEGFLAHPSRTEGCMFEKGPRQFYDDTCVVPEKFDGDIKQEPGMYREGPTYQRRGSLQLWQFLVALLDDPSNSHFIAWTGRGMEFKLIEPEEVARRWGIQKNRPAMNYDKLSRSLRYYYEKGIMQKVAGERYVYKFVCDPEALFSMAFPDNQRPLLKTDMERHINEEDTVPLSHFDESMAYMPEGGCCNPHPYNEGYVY
# Procedure, shortened: as §1
sequence,measurement,setting,value
TCATGA,binding signal,FLI1,"1.12 fold enrichment (6-mer frequency, TF over GST control)"
same,binding signal,ELK1,"1 fold enrichment (6-mer frequency, TF over GST control)"
same,binding signal,GABPA,"1.18 fold enrichment (6-mer frequency, TF over GST control)"
same,binding signal,ELF1,"1.03 fold enrichment (6-mer frequency, TF over GST control)"
same,binding signal,EHF,"1.07 fold enrichment (6-mer frequency, TF over GST control)"
same,binding signal,ELK3,"1.05 fold enrichment (6-mer frequency, TF over GST control)"
same,binding signal,ETV5,"1.08 fold enrichment (6-mer frequency, TF over GST control)"
same,binding signal,HSF1,"1.06 fold enrichment (6-mer frequency, TF over GST control)"
same,binding signal,SPIC,"1.07 fold enrichment (6-mer frequency, TF over GST control)"
same,binding signal,ELF4,"1.06 fold enrichment (6-mer frequency, TF over GST control)"
same,binding signal,ELK4,"1.03 fold enrichment (6-mer frequency, TF over GST control)"
same,binding signal,ELF3,"1 fold enrichment (6-mer frequency, TF over GST control)"
same,binding signal,CRX,"1.07 fold enrichment (6-mer frequency, TF over GST control)"
same,binding signal,ETV1,"1.14 fold enrichment (6-mer frequency, TF over GST control)"

# Reference: PMC7862700, “An all-to-all approach to the identification of sequence-specific readers for epigenetic DNA modifications on cytosine”
